# Target: T1, GST-Dm-Relish (Drosophila melanogaster, UniProt Q94527 99-473)
# T1 sequence: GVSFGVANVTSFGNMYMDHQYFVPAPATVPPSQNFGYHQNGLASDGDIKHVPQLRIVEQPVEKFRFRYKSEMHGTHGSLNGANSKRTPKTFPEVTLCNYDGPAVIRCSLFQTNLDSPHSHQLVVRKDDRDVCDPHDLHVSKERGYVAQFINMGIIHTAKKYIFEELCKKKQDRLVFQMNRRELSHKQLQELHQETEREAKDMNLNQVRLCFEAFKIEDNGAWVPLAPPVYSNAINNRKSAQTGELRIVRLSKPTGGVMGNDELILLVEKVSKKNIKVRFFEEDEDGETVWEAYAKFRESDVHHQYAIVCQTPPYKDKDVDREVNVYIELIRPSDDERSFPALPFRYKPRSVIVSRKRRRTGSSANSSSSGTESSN
# Assay: protein-binding microarray (PBM); PBM: ~300 nM protein, 6 mM HEPES pH 7.8, 80 mM KCl, 0.5 mM EDTA, 0.5 mM EGTA, 6% glycerol, 35 ng/ul poly-dIdC, 1% milk, 1 h, room temperature; Ap Aiptasia and Nv Nematostella (sea anemones) / Co Capsaspora / Aq Amphimedon (sponge) / Dm Drosophila / Hu human; RHD is the Rel homology domain; high values mean tight binding
# Settings: dsDNA, one strand shown
row,Sequence,binding signal [z-score]
1,CCGATTAACATCACAAGAATTCCTGATGTTAATCGGGTCTTGATTCGCTTGACGCTGCTG,1.19
2,CCGATTAACATCAAATAATTTCCTGATGTTAATCGGGTCTTGATTCGCTTGACGCTGCTG,1.21
3,CCGATTAACATCAGTGAATTCCATGATGTTAATCGGGTCTTGATTCGCTTGACGCTGCTG,2.81
4,CCGATTAACATCACAATACACGCTGATGTTAATCGGGTCTTGATTCGCTTGACGCTGCTG,1.05
5,CCGATTAACATCACTTAGTACGGTGATGTTAATCGGGTCTTGATTCGCTTGACGCTGCTG,1.1
6,CCGATTAACATCACGGAAAATACTGATGTTAATCGGGTCTTGATTCGCTTGACGCTGCTG,1.21
7,CCGATTAACATCATTTACATTCGTGATGTTAATCGGGTCTTGATTCGCTTGACGCTGCTG,1.06
8,CCGATTAACATCAGGAATTTATATGATGTTAATCGGGTCTTGATTCGCTTGACGCTGCTG,1
9,CCGATTAACATCACGTTCTTTCCTGATGTTAATCGGGTCTTGATTCGCTTGACGCTGCTG,2.3
10,CCGATTAACATCAAGTAATTTTCTGATGTTAATCGGGTCTTGATTCGCTTGACGCTGCTG,1.86
11,CCGATTAACATCACTGGAAATTCTGATGTTAATCGGGTCTTGATTCGCTTGACGCTGCTG,1.59
12,CCGATTAACATCAAGTATTTTCCTGATGTTAATCGGGTCTTGATTCGCTTGACGCTGCTG,1.84
13,CCGATTAACATCAAAAAACCGTTTGATGTTAATCGGGTCTTGATTCGCTTGACGCTGCTG,1.2
14,CCGATTAACATCACCTCTCGCGCTGATGTTAATCGGGTCTTGATTCGCTTGACGCTGCTG,1.25
15,CCGATTAACATCAAGTGATTTCCTGATGTTAATCGGGTCTTGATTCGCTTGACGCTGCTG,4.18
16,CCGATTAACATCACCATTATAGGTGATGTTAATCGGGTCTTGATTCGCTTGACGCTGCTG,1.48
17,CCGATTAACATCAGCGTGACTTTTGATGTTAATCGGGTCTTGATTCGCTTGACGCTGCTG,1.47
18,CCGATTAACATCAGGAAAAAACATGATGTTAATCGGGTCTTGATTCGCTTGACGCTGCTG,2.35
19,CCGATTAACATCAAGTTTTTTCCTGATGTTAATCGGGTCTTGATTCGCTTGACGCTGCTG,1.98
20,CCGATTAACATCAGTGTGCTTCTTGATGTTAATCGGGTCTTGATTCGCTTGACGCTGCTG,1.67

row,Sequence,binding signal [z-score]
1,CCGATTAACATCACGTGTTTTCCTGATGTTAATCGGGTCTTGATTCGCTTGACGCTGCTG,1.04
2,CCGATTAACATCACGAAAAATCCTGATGTTAATCGGGTCTTGATTCGCTTGACGCTGCTG,1.48
3,CCGATTAACATCAGGAAAATTACTGATGTTAATCGGGTCTTGATTCGCTTGACGCTGCTG,1.67
4,CCGATTAACATCAGGAAATTCACTGATGTTAATCGGGTCTTGATTCGCTTGACGCTGCTG,1.48
5,CCGATTAACATCAGGAATATACATGATGTTAATCGGGTCTTGATTCGCTTGACGCTGCTG,2.59
6,CCGATTAACATCAGTGAACCACATGATGTTAATCGGGTCTTGATTCGCTTGACGCTGCTG,5.69
7,CCGATTAACATCAGGAAAAATACTGATGTTAATCGGGTCTTGATTCGCTTGACGCTGCTG,1.36
8,CCGATTAACATCACCCGAGTGCGTGATGTTAATCGGGTCTTGATTCGCTTGACGCTGCTG,1.01
9,CCGATTAACATCAATGGATTTCCTGATGTTAATCGGGTCTTGATTCGCTTGACGCTGCTG,1.12
10,CCGATTAACATCAGAATTTCCTATGATGTTAATCGGGTCTTGATTCGCTTGACGCTGCTG,1.23
11,CCGATTAACATCAGTAAACTCCATGATGTTAATCGGGTCTTGATTCGCTTGACGCTGCTG,1.1
12,CCGATTAACATCAGGATTTTACATGATGTTAATCGGGTCTTGATTCGCTTGACGCTGCTG,3.35
13,CCGATTAACATCAGGAAACTACATGATGTTAATCGGGTCTTGATTCGCTTGACGCTGCTG,5.23
14,CCGATTAACATCACGTAGTTTCCTGATGTTAATCGGGTCTTGATTCGCTTGACGCTGCTG,1.46
15,CCGATTAACATCACGGAATGTACTGATGTTAATCGGGTCTTGATTCGCTTGACGCTGCTG,1.8
16,CCGATTAACATCAATAAATGTACTGATGTTAATCGGGTCTTGATTCGCTTGACGCTGCTG,1.14
17,CCGATTAACATCAAAATTCCAGGTGATGTTAATCGGGTCTTGATTCGCTTGACGCTGCTG,1.13
18,CCGATTAACATCAAGTACATTCCTGATGTTAATCGGGTCTTGATTCGCTTGACGCTGCTG,2.21
19,CCGATTAACATCACGTAAACTCCTGATGTTAATCGGGTCTTGATTCGCTTGACGCTGCTG,1.72
20,CCGATTAACATCAGGCCTTTCCATGATGTTAATCGGGTCTTGATTCGCTTGACGCTGCTG,1.71
